According to ChEMBL document CHEMBL1961873, “Compounds: GSK PKIS; Assays: Nanosyn kinase panel” (2012):

What was measured:
[1] = target: Fibroblast growth factor receptor 4 (Homo sapiens) (UniProt P22455); conditions: at 1 µM;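 also: reported figure is the averaged percent inhibition of FGFR4, from the GSK PKIS kinase screening panel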
[2] = target: Tyrosine-protein kinase Fgr (Homo sapiens) (UniProt P09769); conditions: at 0.1 µM
[3] = target: Tyrosine-protein kinase Fgr (Homo sapiens) (UniProt P09769); conditions: at 1 µM
[4] = target: Vascular endothelial growth factor receptor 1 (Homo sapiens) (UniProt P17948); conditions: at 0.1 µM
Vascular endothelial growth factor receptor 1 (Homo sapiens), sequence (P17948 whole entry): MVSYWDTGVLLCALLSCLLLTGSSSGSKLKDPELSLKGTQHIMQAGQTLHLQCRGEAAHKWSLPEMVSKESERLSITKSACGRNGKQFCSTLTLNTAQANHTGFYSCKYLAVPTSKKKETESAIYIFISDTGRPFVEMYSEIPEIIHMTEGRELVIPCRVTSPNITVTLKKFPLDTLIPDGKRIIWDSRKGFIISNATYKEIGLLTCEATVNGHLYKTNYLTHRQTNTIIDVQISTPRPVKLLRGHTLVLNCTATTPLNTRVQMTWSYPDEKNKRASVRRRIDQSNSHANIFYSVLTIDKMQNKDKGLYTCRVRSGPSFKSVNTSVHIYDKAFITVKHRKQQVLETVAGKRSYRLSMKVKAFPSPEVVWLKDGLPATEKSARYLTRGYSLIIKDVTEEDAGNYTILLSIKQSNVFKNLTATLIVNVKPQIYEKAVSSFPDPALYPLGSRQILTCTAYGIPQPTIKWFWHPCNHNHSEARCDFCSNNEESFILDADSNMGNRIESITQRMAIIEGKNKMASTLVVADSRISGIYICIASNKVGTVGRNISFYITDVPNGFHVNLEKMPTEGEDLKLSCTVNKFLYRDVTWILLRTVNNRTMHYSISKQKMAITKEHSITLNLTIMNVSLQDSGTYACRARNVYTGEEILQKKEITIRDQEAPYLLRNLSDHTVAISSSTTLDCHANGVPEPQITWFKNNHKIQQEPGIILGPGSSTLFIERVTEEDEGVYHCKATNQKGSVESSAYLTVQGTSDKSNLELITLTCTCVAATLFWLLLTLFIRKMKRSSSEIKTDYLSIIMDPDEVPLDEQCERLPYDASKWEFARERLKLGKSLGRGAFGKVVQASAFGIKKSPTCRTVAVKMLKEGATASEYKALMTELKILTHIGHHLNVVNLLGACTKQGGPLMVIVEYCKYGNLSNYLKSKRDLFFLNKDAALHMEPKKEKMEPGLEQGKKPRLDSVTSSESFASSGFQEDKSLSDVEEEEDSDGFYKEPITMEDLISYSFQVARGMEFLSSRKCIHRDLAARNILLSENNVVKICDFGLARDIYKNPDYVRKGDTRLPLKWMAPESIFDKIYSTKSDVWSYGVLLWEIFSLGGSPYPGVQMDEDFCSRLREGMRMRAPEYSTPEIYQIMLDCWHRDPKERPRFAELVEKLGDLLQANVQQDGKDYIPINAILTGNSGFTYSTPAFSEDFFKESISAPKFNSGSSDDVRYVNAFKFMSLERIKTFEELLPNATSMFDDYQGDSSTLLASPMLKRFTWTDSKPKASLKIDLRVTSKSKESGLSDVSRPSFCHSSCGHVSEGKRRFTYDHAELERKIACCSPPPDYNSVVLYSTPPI

[5] = target: Vascular endothelial growth factor receptor 1 (Homo sapiens) (UniProt P17948); conditions: at 1 µM
[6] = target: Receptor-type tyrosine-protein kinase FLT3 (Homo sapiens) (UniProt P36888); conditions: at 0.1 µM
[7] = target: Receptor-type tyrosine-protein kinase FLT3 (Homo sapiens) (UniProt P36888); conditions: at 1 µM
[8] = system: T1, Receptor-type tyrosine-protein kinase FLT3 (Homo sapiens), P36888 [D835Y]; conditions: at 0.1 µM
T1 sequence (whole entry): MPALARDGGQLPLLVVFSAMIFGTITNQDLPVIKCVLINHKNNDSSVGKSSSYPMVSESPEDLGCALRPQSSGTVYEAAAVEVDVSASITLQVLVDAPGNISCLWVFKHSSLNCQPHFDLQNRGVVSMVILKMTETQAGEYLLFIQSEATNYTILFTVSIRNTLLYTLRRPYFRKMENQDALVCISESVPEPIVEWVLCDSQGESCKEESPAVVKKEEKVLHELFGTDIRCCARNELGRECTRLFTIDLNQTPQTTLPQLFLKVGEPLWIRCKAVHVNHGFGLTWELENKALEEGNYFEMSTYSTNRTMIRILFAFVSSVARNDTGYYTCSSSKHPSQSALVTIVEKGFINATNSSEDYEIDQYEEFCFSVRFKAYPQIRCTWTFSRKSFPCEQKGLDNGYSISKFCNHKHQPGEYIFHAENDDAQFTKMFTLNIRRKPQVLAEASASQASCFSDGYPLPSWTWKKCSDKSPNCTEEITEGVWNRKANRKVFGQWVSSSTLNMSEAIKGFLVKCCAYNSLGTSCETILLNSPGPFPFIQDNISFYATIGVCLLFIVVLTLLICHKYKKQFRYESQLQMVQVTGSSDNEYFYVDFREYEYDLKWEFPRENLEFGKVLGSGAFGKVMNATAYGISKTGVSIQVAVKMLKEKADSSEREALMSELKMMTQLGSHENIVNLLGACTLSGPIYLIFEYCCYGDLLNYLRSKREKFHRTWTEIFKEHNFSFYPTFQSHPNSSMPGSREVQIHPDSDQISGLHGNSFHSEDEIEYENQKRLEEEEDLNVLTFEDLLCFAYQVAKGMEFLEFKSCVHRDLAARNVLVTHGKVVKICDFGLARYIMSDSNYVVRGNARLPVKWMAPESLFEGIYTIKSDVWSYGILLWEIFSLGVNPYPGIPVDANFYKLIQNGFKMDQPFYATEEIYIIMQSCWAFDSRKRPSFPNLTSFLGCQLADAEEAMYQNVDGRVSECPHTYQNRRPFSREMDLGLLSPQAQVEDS

[9] = target: Non-receptor tyrosine-protein kinase TYK2 (Homo sapiens) (UniProt P29597); conditions: at 1 µM;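 also: values are mean percent inhibition of TYK2 kinase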
Non-receptor tyrosine-protein kinase TYK2 (Homo sapiens), sequence (P29597 whole entry): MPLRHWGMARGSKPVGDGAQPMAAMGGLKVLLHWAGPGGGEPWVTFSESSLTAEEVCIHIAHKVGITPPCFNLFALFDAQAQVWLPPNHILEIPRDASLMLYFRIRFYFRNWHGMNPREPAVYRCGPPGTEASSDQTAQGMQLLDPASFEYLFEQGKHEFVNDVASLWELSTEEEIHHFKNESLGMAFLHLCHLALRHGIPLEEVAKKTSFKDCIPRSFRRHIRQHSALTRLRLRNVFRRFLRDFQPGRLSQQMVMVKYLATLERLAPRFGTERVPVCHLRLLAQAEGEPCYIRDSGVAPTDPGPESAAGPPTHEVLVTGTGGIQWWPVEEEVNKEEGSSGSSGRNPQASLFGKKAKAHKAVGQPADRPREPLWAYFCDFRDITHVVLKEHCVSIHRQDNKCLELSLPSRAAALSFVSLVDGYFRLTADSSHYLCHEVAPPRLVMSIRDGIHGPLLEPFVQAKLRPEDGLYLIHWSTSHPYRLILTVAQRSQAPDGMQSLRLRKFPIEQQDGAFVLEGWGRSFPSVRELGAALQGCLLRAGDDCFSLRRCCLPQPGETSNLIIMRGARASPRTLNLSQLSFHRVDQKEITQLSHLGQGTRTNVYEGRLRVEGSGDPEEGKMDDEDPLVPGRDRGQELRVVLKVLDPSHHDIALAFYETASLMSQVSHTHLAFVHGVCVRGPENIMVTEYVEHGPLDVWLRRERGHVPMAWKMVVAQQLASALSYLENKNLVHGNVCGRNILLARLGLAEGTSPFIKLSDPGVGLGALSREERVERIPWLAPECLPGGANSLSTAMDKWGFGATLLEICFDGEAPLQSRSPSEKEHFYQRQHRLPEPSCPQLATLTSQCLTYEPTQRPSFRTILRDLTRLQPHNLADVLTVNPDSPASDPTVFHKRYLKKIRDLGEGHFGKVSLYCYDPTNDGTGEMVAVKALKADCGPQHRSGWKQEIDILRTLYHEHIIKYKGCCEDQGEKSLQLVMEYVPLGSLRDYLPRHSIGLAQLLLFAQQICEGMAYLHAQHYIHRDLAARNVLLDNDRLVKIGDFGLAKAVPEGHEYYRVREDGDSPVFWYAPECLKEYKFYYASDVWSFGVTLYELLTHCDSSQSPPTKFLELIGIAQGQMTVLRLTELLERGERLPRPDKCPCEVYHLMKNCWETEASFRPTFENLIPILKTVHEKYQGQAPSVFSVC

[10] = target: T2, Tyrosine-protein kinase receptor TYRO3 (Homo sapiens) (UniProt Q06418); conditions: at 0.1 µM
T2 sequence (whole entry): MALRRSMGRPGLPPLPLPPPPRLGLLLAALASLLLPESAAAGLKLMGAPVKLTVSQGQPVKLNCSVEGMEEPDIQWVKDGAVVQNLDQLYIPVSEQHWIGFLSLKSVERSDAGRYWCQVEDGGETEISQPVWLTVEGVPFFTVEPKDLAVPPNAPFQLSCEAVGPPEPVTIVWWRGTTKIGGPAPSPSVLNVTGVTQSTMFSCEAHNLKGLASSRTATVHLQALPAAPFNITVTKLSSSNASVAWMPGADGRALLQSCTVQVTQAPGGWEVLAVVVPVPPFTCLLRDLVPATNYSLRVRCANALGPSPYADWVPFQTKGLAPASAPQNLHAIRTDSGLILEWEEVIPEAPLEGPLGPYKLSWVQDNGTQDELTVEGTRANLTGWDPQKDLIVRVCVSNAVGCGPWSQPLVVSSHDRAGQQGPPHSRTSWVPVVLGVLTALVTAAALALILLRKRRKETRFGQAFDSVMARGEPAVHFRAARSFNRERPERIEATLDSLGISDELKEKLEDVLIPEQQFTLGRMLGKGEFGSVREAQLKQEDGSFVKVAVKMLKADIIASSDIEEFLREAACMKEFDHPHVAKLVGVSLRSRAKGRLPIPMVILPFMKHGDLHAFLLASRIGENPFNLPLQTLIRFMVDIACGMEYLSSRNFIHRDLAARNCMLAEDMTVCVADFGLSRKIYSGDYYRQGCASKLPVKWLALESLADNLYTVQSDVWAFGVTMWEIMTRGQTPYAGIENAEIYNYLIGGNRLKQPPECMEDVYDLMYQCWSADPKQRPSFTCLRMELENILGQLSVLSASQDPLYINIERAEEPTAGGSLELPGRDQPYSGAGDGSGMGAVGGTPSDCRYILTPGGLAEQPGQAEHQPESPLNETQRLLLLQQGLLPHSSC

[11] = target: T2, Tyrosine-protein kinase receptor TYRO3 (Homo sapiens); conditions: at 1 µM
[12] = target: Tyrosine-protein kinase Yes (Homo sapiens) (UniProt P07947); conditions: at 0.1 µM
[13] = target: Tyrosine-protein kinase Yes (Homo sapiens) (UniProt P07947); conditions: at 1 µM
[14] = target: T3, Tyrosine-protein kinase ZAP-70 (Homo sapiens) (UniProt P43403); conditions: at 0.1 µM
T3 sequence (whole entry): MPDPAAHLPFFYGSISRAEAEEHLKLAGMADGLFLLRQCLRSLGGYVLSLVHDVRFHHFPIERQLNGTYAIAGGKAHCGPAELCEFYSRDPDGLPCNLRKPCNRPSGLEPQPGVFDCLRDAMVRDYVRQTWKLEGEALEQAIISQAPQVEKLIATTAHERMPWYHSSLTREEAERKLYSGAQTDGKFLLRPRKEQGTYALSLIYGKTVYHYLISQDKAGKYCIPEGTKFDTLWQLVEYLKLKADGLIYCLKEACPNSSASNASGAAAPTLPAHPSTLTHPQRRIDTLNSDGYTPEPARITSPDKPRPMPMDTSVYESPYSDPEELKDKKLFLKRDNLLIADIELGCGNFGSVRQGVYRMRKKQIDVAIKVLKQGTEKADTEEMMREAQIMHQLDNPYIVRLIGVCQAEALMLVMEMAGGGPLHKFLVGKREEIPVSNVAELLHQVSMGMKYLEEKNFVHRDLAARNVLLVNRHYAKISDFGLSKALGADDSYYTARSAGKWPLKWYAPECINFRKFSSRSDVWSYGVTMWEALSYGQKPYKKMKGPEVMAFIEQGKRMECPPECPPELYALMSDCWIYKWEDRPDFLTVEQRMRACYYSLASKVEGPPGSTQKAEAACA

[15] = target: T3, Tyrosine-protein kinase ZAP-70 (Homo sapiens); conditions: at 1 µM
[16] = target: Serine/threonine-protein kinase B-raf (Homo sapiens) (UniProt P15056); conditions: at 0.1 µM
Serine/threonine-protein kinase B-raf (Homo sapiens), sequence (P15056 whole entry): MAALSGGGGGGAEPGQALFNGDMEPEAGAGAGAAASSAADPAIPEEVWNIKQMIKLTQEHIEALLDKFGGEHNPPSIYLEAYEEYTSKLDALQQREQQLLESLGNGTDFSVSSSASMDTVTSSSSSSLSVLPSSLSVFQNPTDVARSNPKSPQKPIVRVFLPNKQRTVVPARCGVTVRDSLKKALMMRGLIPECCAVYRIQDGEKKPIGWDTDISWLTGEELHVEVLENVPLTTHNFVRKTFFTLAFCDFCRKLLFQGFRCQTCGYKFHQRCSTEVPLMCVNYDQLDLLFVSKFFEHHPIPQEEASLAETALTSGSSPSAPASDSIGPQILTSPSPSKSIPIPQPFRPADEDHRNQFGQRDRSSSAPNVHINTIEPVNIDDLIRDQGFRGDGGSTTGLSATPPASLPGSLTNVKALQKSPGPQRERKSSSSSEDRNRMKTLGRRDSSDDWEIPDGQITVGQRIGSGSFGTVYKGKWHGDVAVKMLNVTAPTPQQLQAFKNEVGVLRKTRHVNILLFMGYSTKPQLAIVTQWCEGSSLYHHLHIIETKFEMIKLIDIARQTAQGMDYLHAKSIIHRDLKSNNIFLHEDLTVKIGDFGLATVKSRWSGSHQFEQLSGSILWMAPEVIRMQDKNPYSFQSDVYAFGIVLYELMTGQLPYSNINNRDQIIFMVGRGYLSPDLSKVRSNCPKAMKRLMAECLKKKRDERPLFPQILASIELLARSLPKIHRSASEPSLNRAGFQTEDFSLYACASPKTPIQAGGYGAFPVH

[17] = target: Serine/threonine-protein kinase B-raf (Homo sapiens) (UniProt P15056); conditions: at 1 µM
[18] = system: Serine/threonine-protein kinase B-raf (Homo sapiens), P15056 [V600E]; conditions: at 0.1 µM
Serine/threonine-protein kinase B-raf (Homo sapiens), P15056 [V600E], sequence (P15056 whole entry V600E): as the sequence (P15056 whole entry) above, with V600E counted along it

[19] = system: Serine/threonine-protein kinase B-raf (Homo sapiens), P15056 [V600E]; conditions: at 1 µM
[20] = target: RAF proto-oncogene serine/threonine-protein kinase (Homo sapiens) (UniProt P04049); conditions: at 0.1 µM;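 also: values are mean CRAF kinase inhibition from profiling of the GSK Published Kinase Inhibitor Set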
RAF proto-oncogene serine/threonine-protein kinase (Homo sapiens), sequence (P04049 whole entry): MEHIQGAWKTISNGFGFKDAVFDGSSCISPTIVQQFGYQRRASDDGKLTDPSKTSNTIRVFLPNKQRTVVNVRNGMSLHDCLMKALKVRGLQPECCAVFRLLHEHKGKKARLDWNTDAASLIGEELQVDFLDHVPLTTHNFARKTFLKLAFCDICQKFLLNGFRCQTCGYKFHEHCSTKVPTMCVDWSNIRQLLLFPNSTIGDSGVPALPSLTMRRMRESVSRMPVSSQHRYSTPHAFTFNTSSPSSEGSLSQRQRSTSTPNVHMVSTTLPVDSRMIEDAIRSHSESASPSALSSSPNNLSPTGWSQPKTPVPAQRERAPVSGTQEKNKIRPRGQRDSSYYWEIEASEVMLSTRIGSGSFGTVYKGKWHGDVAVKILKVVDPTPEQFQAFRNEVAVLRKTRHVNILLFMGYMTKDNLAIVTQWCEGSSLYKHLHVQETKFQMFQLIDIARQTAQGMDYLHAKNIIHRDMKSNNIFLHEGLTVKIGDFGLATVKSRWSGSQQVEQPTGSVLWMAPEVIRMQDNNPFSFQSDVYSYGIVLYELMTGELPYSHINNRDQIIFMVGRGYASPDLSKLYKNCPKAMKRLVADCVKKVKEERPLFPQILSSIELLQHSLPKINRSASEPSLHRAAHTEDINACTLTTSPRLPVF

Fibroblast growth factor receptor 4 (Homo sapiens), sequence (P22455 22-802 limits assumed): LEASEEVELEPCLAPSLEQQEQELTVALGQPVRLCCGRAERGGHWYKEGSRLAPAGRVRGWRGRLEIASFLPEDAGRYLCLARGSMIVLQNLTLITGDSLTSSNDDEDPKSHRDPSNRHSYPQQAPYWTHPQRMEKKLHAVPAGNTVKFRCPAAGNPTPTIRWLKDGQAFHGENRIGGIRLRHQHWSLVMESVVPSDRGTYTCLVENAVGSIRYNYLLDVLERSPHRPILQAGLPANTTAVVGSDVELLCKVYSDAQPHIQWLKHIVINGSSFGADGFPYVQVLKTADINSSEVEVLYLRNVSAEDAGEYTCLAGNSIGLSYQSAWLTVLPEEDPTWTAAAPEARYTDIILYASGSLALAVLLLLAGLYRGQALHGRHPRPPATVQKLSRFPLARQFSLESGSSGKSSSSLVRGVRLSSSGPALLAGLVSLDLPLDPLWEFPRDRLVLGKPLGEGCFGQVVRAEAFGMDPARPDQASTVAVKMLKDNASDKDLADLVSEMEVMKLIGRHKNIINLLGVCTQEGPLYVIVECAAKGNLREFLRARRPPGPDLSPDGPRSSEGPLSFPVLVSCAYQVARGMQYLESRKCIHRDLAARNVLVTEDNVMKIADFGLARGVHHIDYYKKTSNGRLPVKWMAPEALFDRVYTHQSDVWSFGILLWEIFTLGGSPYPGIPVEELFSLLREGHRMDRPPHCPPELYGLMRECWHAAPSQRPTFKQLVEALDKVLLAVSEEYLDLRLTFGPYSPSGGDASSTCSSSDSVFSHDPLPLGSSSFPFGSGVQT

## O=C1Nc2ccccc2/C1=C/Nc1ccc(-n2cncn2)cc1
[1]
  inhibition: 2.81%
[2]
  inhibition: 4.93%
[3]
  inhibition: 12.8%
[4]
  inhibition: 4.03%
[5]
  inhibition: 24.1%
[6]
  inhibition: 12.5%
[7]
  inhibition: 53.7%
[8]
  inhibition: 16.4%
[9]
  inhibition: 12.3%
[10]
  inhibition: 3.19%
[11]
  inhibition: 10.2%
[12]
  inhibition: 3.29%
[13]
  inhibition: 15.7%
[14]
  inhibition: 4.53%
[15]
  inhibition: 7.33%
[16]
  inhibition: 6.1%
[17]
  inhibition: 6.87%
[18]
  inhibition: 7.05%
[19]
  inhibition: 6.86%
[20]
  inhibition: 15.1%

## O=C(Nc1ccc(Oc2ccc3[nH]c(NC(=O)c4ccccc4)nc3c2)cc1)Nc1cc(C(F)(F)F)ccc1F
[1]
  inhibition: 0.83%
[2]
  inhibition: 9.57%
[3]
  inhibition: 7.53%
[4]
  inhibition: 5.53%
[5]
  inhibition: 39.3%
[6]
  inhibition: 6.63%
[7]
  inhibition: 53.4%
[8]
  inhibition: -0.18%
[9]
  inhibition: -0.97%
[10]
  inhibition: 2.33%
[11]
  inhibition: 16.8%
[12]
  inhibition: 1.01%
[13]
  inhibition: 7.23%
[14]
  inhibition: -1.74%
[15]
  inhibition: 1.65%
[16]
  inhibition: 4.48%
[17]
  inhibition: 33.4%
[18]
  inhibition: 5.24%
[19]
  inhibition: 42.7%
[20]
  inhibition: -3.16%

## COc1cc(C)c(N(C)C(=O)CN(C)C)cc1Nc1nc(Nc2cccc(F)c2C(N)=O)c2cc[nH]c2n1
[1]
  inhibition: -2.22%
[2]
  inhibition: 0.53%
[3]
  inhibition: 2%
[4]
  inhibition: -0.09%
[5]
  inhibition: 1.09%
[6]
  inhibition: 1.42%
[7]
  inhibition: 2.03%
[8]
  inhibition: 0.68%
[9]
  inhibition: -1.64%
[10]
  inhibition: 1.86%
[11]
  inhibition: -0.84%
[12]
  inhibition: 0.04%
[13]
  inhibition: -3.38%
[14]
  inhibition: -1.25%
[15]
  inhibition: -6.34%
[16]
  inhibition: 1.62%
[17]
  inhibition: 3.95%
[18]
  inhibition: 2.25%
[19]
  inhibition: 3.53%
[20]
  inhibition: -0.36%

## Cc1ccc(C(=O)NC(C)C)cc1-c1ccc(C(=O)NCC2CC2)cc1
[1]
  inhibition: 0.47%
[2]
  inhibition: -1.7%
[3]
  inhibition: -1.1%
[4]
  inhibition: 0.43%
[5]
  inhibition: -1.81%
[6]
  inhibition: -4.25%
[7]
  inhibition: -1.66%
[8]
  inhibition: -1.15%
[9]
  inhibition: 2.94%
[10]
  inhibition: -2.22%
[11]
  inhibition: -0.5%
[12]
  inhibition: -0.21%
[13]
  inhibition: -0.56%
[14]
  inhibition: -5.65%
[15]
  inhibition: -1.41%
[16]
  inhibition: -3.13%
[17]
  inhibition: -5.03%
[18]
  inhibition: -4.24%
[19]
  inhibition: -2.75%
[20]
  inhibition: -1.46%

## NC(=O)c1ccc(Oc2nccc(-c3c(-c4ccc(F)cc4)ncn3C3CCNCC3)n2)cc1
[1]
  inhibition: 3.45%
[2]
  inhibition: 1.87%
[3]
  inhibition: 3.62%
[4]
  inhibition: 0.89%
[5]
  inhibition: -0.43%
[6]
  inhibition: 2.76%
[7]
  inhibition: 4.78%
[8]
  inhibition: 0.27%
[9]
  inhibition: -4.56%
[10]
  inhibition: 2.41%
[11]
  inhibition: 4.62%
[12]
  inhibition: 4.3%
[13]
  inhibition: 4.13%
[14]
  inhibition: 2.59%
[15]
  inhibition: 4.42%
[16]
  inhibition: 7.51%
[17]
  inhibition: 10.8%
[18]
  inhibition: 4.69%
[19]
  inhibition: 5.64%
[20]
  inhibition: 3.18%

## Fc1ccc(-c2ncn(C3CCNCC3)c2-c2ccnc(Oc3ccc4c(c3)OCO4)n2)cc1
[1]
  inhibition: 0.91%
[2]
  inhibition: 3.23%
[3]
  inhibition: 7.38%
[4]
  inhibition: 0.92%
[5]
  inhibition: 2.35%
[6]
  inhibition: 4.05%
[7]
  inhibition: 7.47%
[8]
  inhibition: -0.87%
[9]
  inhibition: -3.97%
[10]
  inhibition: 1.93%
[11]
  inhibition: 3.42%
[12]
  inhibition: 3.41%
[13]
  inhibition: 3.52%
[14]
  inhibition: 0.26%
[15]
  inhibition: -6.92%
[16]
  inhibition: 7.39%
[17]
  inhibition: 12.7%
[18]
  inhibition: 6.25%
[19]
  inhibition: 8.22%
[20]
  inhibition: 1.31%

## CCN(CC)Cc1ccc(Nc2nccc(-c3cnn4ncccc34)n2)cc1
[1]
  inhibition: -3.39%
[2]
  inhibition: 2.7%
[3]
  inhibition: 11.3%
[4]
  inhibition: 3.62%
[5]
  inhibition: 16.2%
[6]
  inhibition: 7.95%
[7]
  inhibition: 47.7%
[8]
  inhibition: -3.04%
[9]
  inhibition: 11.6%
[10]
  inhibition: 4.07%
[11]
  inhibition: 18.2%
[12]
  inhibition: 4.42%
[13]
  inhibition: 22.5%
[14]
  inhibition: -3.68%
[15]
  inhibition: -4.19%
[16]
  inhibition: 7.03%
[17]
  inhibition: 17.7%
[18]
  inhibition: 4.68%
[19]
  inhibition: 14%
[20]
  inhibition: 0.49%
